Compound activity deposited in PubChem BioAssay by Broad Institute.
In the library only some 6.8% were active in any assay of this set; here they are far more common.
T cruzi growth-1 = inhibitors of T. cruzi proliferation. AID 624255. inhibition, % at 8.34 µM. T. cruzi beta-gal in NIH3T3, GalScreen luminescence, 90 h. actives 5.9% (n = 77,000);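 active = mean inhibition above about 93%, with at least 55% of replicates each passing it, limit read from the data, passing the limit was not always enough; inconclusive = only one of those two conditions holds; inactive = neither condition holds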
Pf Dd2 growth = P. falciparum Dd2 growth inhibition. SYBR Green, 72 h; stronger effect = lower value. activity change, % at 10 µM. actives 2.3% (n = 94,000). AID 1159554; in the data active = activity change below about -80%; inconclusive = no clear call, values can overlap the other calls
C diff HTS = C. difficile growth inhibition; Clostridium difficile clinical isolate growth, OD600, 24 h; stronger effect = lower value; growth activity, negative = inhibition, % at 16 µg/mL (by protocol); actives 0.25% (n = 86,000); AID 1259249;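 active = mean growth activity at or below -80% and every replicate also at or below -80%; inconclusive = mean at or below -80% but some replicate above -80%; inactive = mean growth activity above -80%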;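 note: 0% = DMSO wells and -100% = levofloxacin 16 µg/mL wells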
T cruzi growth-2 = Trypanosoma cruzi proliferation inhibition; shares compounds with T cruzi growth-1; T. cruzi beta-gal in NIH3T3, GalScreen luminescence, 90 h; inhibition, % at 8.35 µM; actives 72% (n = 5,600); AID 651739;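 active = mean replicate inhibition above about 95% and at least 55% of replicates individually reaching it, limit read from the data; inconclusive = only one of the two criteria is met; inactive = neither criterion is met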
T cruzi growth-3 = inhibitors of T. cruzi proliferation. shares compounds with T cruzi growth-1. T. cruzi beta-gal in NIH3T3, GalScreen luminescence, 90 h. inhibition, % at 2.09 µM. actives 21% (n = 5,600). AID 651740;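 active = mean inhibition above about 95%, with at least 55% of replicates also reaching it, limit read from the data; inconclusive = meets just one of the two conditions; inactive = meets neither condition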;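 note: plate controls were neutral control median for no effect and positive control median for full effect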
NIH3T3 tox = kills mouse NIH/3T3 fibroblasts; AID 651742; shares compounds with T cruzi growth-1; cytotoxicity (signal decrease), % at 8.35 µM; actives 14% (n = 5,600); NIH/3T3 viability, CellTiter-Glo ATP luminescence, 90 h;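 active = mean signal decrease across replicates above about 35% based on untreated-well scatter, with enough replicates individually passing, limit read from the data; inconclusive = no rule stated though some were filed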;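 note: 0% = median of neutral control wells and 100% = median of positive control wells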
3T3 cytotox 2 = cytotoxicity in mouse NIH/3T3 fibroblasts | shares compounds with T cruzi growth-1 | NIH/3T3 viability, CellTiter-Glo ATP luminescence, 90 h | inhibition, % at 24.9 µM | actives 56% (n = 5,600) | AID 651744;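 active = mean loss of cell viability signal at or above a set limit, and enough replicates individually reaching it; inconclusive = meets only the mean limit or only the replicate share; inactive = meets neither condition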;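 note: 0% = median of neutral control wells and 100% = median of positive control wells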
An asterisk follows results filed as active; ? = inconclusive; / = not tested or not shown.

SMILES	T cruzi growth-1	Pf Dd2 growth	C diff HTS	others
CCCNC(=O)Nc1ccc2c(c1)C(=O)N(C)C[C@@H](OC)[C@@H](C)CN(Cc1cncnc1)[C@H](C)CO2	12	8	-3
C[C@H](CO)N1C[C@H](C)[C@H](CN(C)Cc2ccccc2)Oc2ccc(NS(=O)(=O)c3ccc(F)cc3)cc2CC1=O	72	-41	-19
CC=Cc1ccc2n(c1=O)C[C@@H]1[C@@H](CO)[C@H](C(=O)N3CCc4ccccc4C3)N(C(=O)C3CC3)[C@H]21 (mixture of isomers)	107*	/	12	T cruzi growth-2=69;T cruzi growth-3=7;NIH3T3 tox=2;3T3 cytotox 2=12
CO[C@@H]1CN(C)C(=O)c2ccc(NC(C)=O)cc2OC[C@@H](C)N(C(=O)c2ccccc2)C[C@@H]1C	/	28	2
COCC(=O)Nc1ccc2c(c1)C(=O)N(C)C[C@@H](OC)[C@H](C)CN(C(=O)c1ccccc1F)[C@@H](C)CO2	-3	-47	/
C[C@@H]1CN([C@H](C)CO)C(=O)c2cc(NC(=O)C3CCCCC3)ccc2O[C@@H](C)CCCCO[C@@H]1CN(C)Cc1ccncc1	105*	-22	-3	T cruzi growth-2=56;T cruzi growth-3=11;NIH3T3 tox=-13;3T3 cytotox 2=-6
CN(C)CC(=O)N1[C@H](C#N)[C@H](c2ccc(C#CC3CCCC3)cc2)[C@H]1CO	99*	-30	-3	T cruzi growth-2=96*;T cruzi growth-3=66;NIH3T3 tox=-9;3T3 cytotox 2=106*
CCC(=O)N1[C@H](CO)[C@@H]2c3ccccc3N(C(=O)c3cccc(OC)c3)C[C@@H]21	7	14	1
C[C@H]1CN([C@@H](C)CO)C(=O)c2cccc(NC(=O)Nc3ccc4c(c3)OCO4)c2O[C@@H]1CN(C)C(=O)Nc1ccc2c(c1)OCO2	9	19	-7
C[C@H]1CN([C@@H](C)CO)C(=O)c2cccc(NC(=O)CCCCCC(=O)Nc3ccccc3N)c2O[C@H]1CN(C)CC1CC1	/	-4	-4
CO[C@H]1CN(C)C(=O)c2ccc(NC(=O)C3CCOCC3)cc2OC[C@H](C)N(Cc2nccs2)C[C@@H]1C	/	6	-7
Cc1ccc(S(=O)(=O)N(C)C[C@H]2Oc3ccc(NC(=O)NC(C)C)cc3C(=O)N([C@H](C)CO)C[C@H]2C)cc1	6	4	2
COc1ccc(NC(=O)Nc2ccc3c(c2)C(=O)N([C@H](C)CO)C[C@@H](C)[C@H](CN(C)S(=O)(=O)c2ccccc2)OCCCC[C@H](C)O3)cc1	-2	-18	-18
C[C@H]1CN([C@@H](C)CO)C(=O)c2cc(C3=CCCC3)cnc2O[C@@H]1CN(C)C(=O)Nc1ccc(F)cc1	/	-74	-13
CCC(=O)N1CC[C@@H]2[C@H]1c1cc(-c3ccc(F)cc3)ccc1N(C)[C@H]2CO	106*	-4	5	T cruzi growth-2=100*;T cruzi growth-3=94;NIH3T3 tox=-25;3T3 cytotox 2=-7
C[C@H](CO)N1C[C@H](C)[C@@H](CN(C)C(=O)c2ccncc2)Oc2ncc(C#CC3CC3)cc2C1=O	31	18	/
O=C(Nc1ccc(F)cc1)N[C@H]1CC[C@@H](CCn2cc(-c3ccccc3F)nn2)O[C@@H]1CO	/	/	0
CN(C)C(=O)c1ccc(-c2ccc3c(c2)[C@H]2[C@H](CCN2C(=O)C2CCCCC2)[C@@H](CO)N3C)cc1	/	-64	14
C[C@@H]1CCCCO[C@@H](CN(C)Cc2ccc(C(F)(F)F)cc2)[C@H](C)CN([C@@H](C)CO)C(=O)c2cc(NS(C)(=O)=O)ccc2O1	15	-45	0
C[C@H]1CN([C@@H](C)CO)C(=O)Cc2cc(NC(=O)c3ccncc3)ccc2O[C@@H]1CN(C)Cc1ccc(-c2ccccc2)cc1	81	-36	-3
CNC[C@@H]1OCCCC[C@@H](C)Oc2ccc(NC(=O)Nc3ccc4c(c3)OCO4)cc2C(=O)N([C@H](C)CO)C[C@@H]1C	95*	25	10	T cruzi growth-2=18;T cruzi growth-3=3;NIH3T3 tox=9;3T3 cytotox 2=18
COc1ccc(NC(=O)Nc2ccc3c(c2)C(=O)N([C@H](C)CO)C[C@H](C)[C@H](CN(C)C(=O)CCCN(C)C)OCCCC[C@@H](C)O3)cc1	-1	20	1
